BJeLR viability: BJeLR cell viability loss, primary screen, luminescence, CellTiterGlo ATP; BJeLR fibroblasts viability, 48 h; HRASV12, hTERT and SV40 LT/ST transformed; viability loss activity score, % (no concentration beside the values); 30,000 tested, 0.64% active; in the data active = viability loss activity score above about 50%; inconclusive = no clear call, values can overlap the other calls; inactive = below about 35%;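 note: higher score means fewer live cells and less ATP luminescence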
U2OS ROS induce: ROS inducers in U2OS cancer cells, primary screen, cell-based, H2DCF-DA fluorescence | U2OS ROS induction | ROS induction (% of piperlongumine), % at 10 µM | 46,000 tested, 2% active | AID 624156, 2012; in the data active = ROS induction above about 79%, passing the limit was not always enough; inconclusive = no clear call, values can overlap the other calls;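 note: 0% = DMSO vehicle median and 100% = reference compound median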
YB-1 expr inh: inhibitors of YB-1 gene expression, primary screen, cell-based, fluorescence | U2OS, qRT-PCR YB-1 vs CDIP delta delta Cp, 16 h; active compounds read high; zero = DMSO, each unit about twofold | delta delta Cp (YB-1 minus CDIP) (no concentration beside the values) | 30,000 tested, 0.37% active | AID 434959, 2010;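 active = delta delta Cp rounded down to an integer at or above 3, about 3 SD of DMSO wells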;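 note: higher means less YB-1 transcript or more CDIP transcript relative to DMSO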
MITF inhib: inhibitors of MITF, primary screen, MITF inhibitor project, cell-based, luminescence | TRPM1 promoter luciferase, 24 h | 37,000 tested, 0.28% active | inhibition, % (no concentration beside the values); in the data active = inhibition above about 85%; inconclusive = no clear call, values can overlap the other calls; inactive = below about 68%;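 note: human melanocyte line stably carrying TRPM1 promoter luciferase reporter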
An asterisk follows results filed as active; ? = inconclusive; . = no result given. This is a sample that favours compounds with a hit; in the whole collection about 2.5% have one here.

SMILES	BJeLR viability	U2OS ROS induce	YB-1 expr inh	MITF inhib
COc1cccc(C2CC(C(F)(F)F)n3ncc(C(=O)NCc4cccnc4)c3N2)c1 (stereo not given)	.	101*	.	0
CCOC(=O)c1c(NC(=O)CN2C(=O)S/C(=C/c3ccc(F)cc3)C2=O)sc2c1CCCC2	2	-6	.	.
C/C=C(\C)C(=O)OC1C(OC(=O)/C=C(/C)CC(=O)O)C2(CO)C(O)CC3(C)C(=CCC4C5(C)CCC(OC6OC(C(=O)O)C(O)C(OC7OC(C)C(O)C(OC8OC(CO)C(O)C(O)C8O)C7O)C6O)C(C)(C)C5CCC43C)C2CC1(C)C (stereo not given)	67*	-24	0.75	98*
O=C1CN(C(=O)C23CC4CC(CC(C4)C2)C3)CC(=O)N1CCc1ccccc1	0	.	.	.
CSc1ccc(CCNC(=O)c2ccc3snnc3c2)cc1	1	-12	.	.
C[C@H]1CN([C@@H](C)CO)C(=O)CCCn2nncc2CO[C@@H]1CN(C)CC1CC1	.	71	-0.081	.
CC(=O)[C@@]1(O)CCC2C3CCC4=CC(=O)CC[C@]4(C)C3CC[C@@]21C (stereo not given in full)	-4	155*	-0.061	12
CCc1c(C)sc(NC(=O)C2c3ccccc3Oc3ccccc32)c1C(=O)OC	-7	.	.	.
C=CCOC(=O)[C@H]1[C@@H]2C(=O)O[C@@H](c3ccccc3)[C@@H](c3ccccc3)N2[C@@H](c2ccc(OCCOC(=O)[C@@H]3C[C@@H]4C(=O)NCC(=O)N4[C@@H]3c3ccc(O)cc3)cc2)[C@]12C(=O)Nc1ccc(I)cc12	.	9	-0.26	.
CC1C/C(=C/c2ccncc2)C(=O)/C(=C/c2ccncc2)C1 (stereo not given)	5	.	.	.
O=S(=O)(NC1CCCCC1Sc1nc2ccccc2o1)c1ccc(Cl)cc1 (stereo not given)	3	9	.	.
COC(=O)c1[nH]c2c(c1C)C(=O)CC(c1ccccc1)C2 (stereo not given)	60*	.	.	.
C[C@H](CO)N1C[C@H](C)[C@H](CN(C)Cc2ccc(-c3ccccc3)cc2)Oc2ccc(NC(=O)Cc3ccccc3)cc2CC1=O	.	28	0.23	37
Nc1ncnc(Sc2nc3ccccc3s2)c1[N+](=O)[O-]	.	100*	.	28
N#Cc1c(-c2ccccc2)cc(-c2cccs2)nc1SCS(=O)Cc1ccccc1 (stereo not given)	-7	108*	.	.
Cc1cccc(C2Sc3ccccc3N=C3c4ccccc4C(=O)C32)c1 (stereo not given)	0	106*	0.085	64
C[C@H](CO)N1C[C@H](C)[C@H](CN(C)S(=O)(=O)c2ccc(F)cc2)Oc2ncc(-c3cccc(C(F)(F)F)c3)cc2C1=O	.	116*	-0.064	.
N#CC(C#N)=C(Nc1ccccc1Cl)SCc1cccc(F)c1	24	3	0.18	89*
Cc1c(-c2ccccc2)nc2sc3c(c2c1N)CCCC3	0	92*	.	.
COc1ccc(NC(=O)Nc2cccc3c2O[C@@H](CN(C)S(C)(=O)=O)[C@H](C)CN([C@@H](C)CO)C3=O)cc1	.	111*	0.74	-9
CCOc1cc(/C=C2\Sc3ccccc3C2=O)cc(I)c1O	1	96*	.	.
CCCn1c(-c2ccc(S(=O)(=O)N3CCOCC3)cc2)csc1=Nc1ccccc1	6	83*	.	.
C[C@H]1CN([C@@H](C)CO)C(=O)Cc2cc(NC(=O)NC3CCCCC3)ccc2O[C@H]1CN(C)S(=O)(=O)c1ccc(Cl)cc1	.	130*	-0.089	45
COc1cc(OC)cc(C(=O)c2ccc(C(=O)NC3(c4ccccc4)CC3)cc2)c1	-2	0	.	.
CCOC(=O)c1c(CN2CCCCC2)n(-c2ccccc2)c2cc(Br)c(OC)cc12	-7	121*	0.22	3
SMILES	BJeLR viability	U2OS ROS induce	YB-1 expr inh	MITF inhib
C=CCNC(=O)[C@H]1[C@@H]2C(=O)O[C@@H](c3ccccc3)[C@@H](c3ccccc3)N2[C@@H](c2ccc(OCCO)cc2)[C@]12C(=O)N(C(=O)OCCOC)c1ccc(C#CC3(O)CCCCCC3)cc12	.	105*	0.14	.
CC(C(=O)O)N1C(=O)/C(=C/c2ccc(Cl)cc2)SC1=S (stereo not given)	-4	-9	.	.
Cc1cc[n+](Cc2ccccn2)c(N)c1	6	-9	-0.038	0
C=CCNC(=O)[C@@H]1[C@H]2C(=O)O[C@H](c3ccccc3)[C@H](c3ccccc3)N2[C@H](c2ccccc2OCCO)[C@@]12C(=O)N(C(=O)OCCOC)c1ccccc12	.	183*	-0.2	.
COc1ccc(S(=O)(=O)Nc2ccc3c(c2)C(=O)N([C@H](C)CO)C[C@H](C)[C@@H](CN(C)Cc2ccc(Cl)c(Cl)c2)OCCCC[C@@H](C)O3)cc1	.	151*	-0.83	?
C=C(C)C(=O)OC1CC(CO)CCC/C(CO)=C\C2OC(=O)C(=C)C21 (stereo not given)	.	22	0.2	.
C[C@@H]1CCCCO[C@H](CN(C)Cc2ccc(C(F)(F)F)cc2)[C@@H](C)CN([C@H](C)CO)C(=O)c2cc(NC(=O)Nc3ccccc3)ccc2O1	.	137*	0.084	19
C[C@@H]1CN([C@H](C)CO)C(=O)Cc2cc(NC(=O)C3CCCCC3)ccc2O[C@@H]1CN(C)Cc1ccc2c(c1)OCO2	.	141*	0.61	4
CCOC(=O)c1ccc(NC(=O)Cn2cnc3ccccc3c2=O)cc1	.	.	.	6
C[C@@H]1CN([C@H](C)CO)C(=O)Cc2cc(NC(=O)Cc3ccccc3)ccc2O[C@@H]1CN(C)Cc1ccc(-c2ccccc2)cc1	.	203*	0.28	18
C[C@@H]1CN([C@@H](C)CO)C(=O)c2cc(NC(=O)Cc3ccccc3)ccc2O[C@H]1CN(C)Cc1ccccc1	2	-5	-0.12	-6
C[C@@H]1CN([C@H](C)CO)C(=O)c2cc(N(C)C)ccc2O[C@H]1CN(C)Cc1ccc(C(=O)Nc2ccccc2N)cc1	.	3	0.27	.
O=C(CCC1Nc2c3ccccc3nc(=S)n2C1=O)N1CCN(c2ccccc2)CC1 (stereo not given)	1	-4	.	.
C[C@H](CO)N1C[C@H](C)[C@H](CN(C)S(C)(=O)=O)Oc2c(NC(=O)c3cnccn3)cccc2C1=O	0	-8	4.7*	-10
CC1(C)CC[C@@]2(C(=O)O[C@@H]3O[C@H](CO)[C@@H](O)[C@H](O)[C@H]3O)C(C1)C1=CCC3[C@@]4(C)CC[C@@H](O[C@@H]5O[C@H](CO)[C@@H](O)[C@H](O)[C@H]5O[C@@H]5O[C@H](CO)[C@@H](O)[C@H](O)[C@H]5O)C(C)(C)C4CC[C@@]3(C)[C@]1(C)C[C@H]2O (stereo not given in full)	-4	-15	0.15	-4
COc1ccc(S(=O)(=O)Nc2cccc3c2O[C@H](CN(C)Cc2ccc(Oc4ccccc4)cc2)[C@@H](C)CN([C@H](C)CO)C3=O)cc1	3	96*	-0.24	19
CCOc1ccc(N/C=C2/CCCC(C)C2=O)cc1 (stereo not given)	-6	.	.	.
Cc1ccc(NC(=O)CSc2nc(-c3ccccc3)c(-c3ccccc3)[nH]2)c(C)c1	.	.	.	11
CCCOc1ccc(=O)n(C)n1	-1	.	.	.
